Records with an inconclusive call do not appear. A call without a number means that no potency is given here. Activity calls are given as the source filed them. The call rests on the fitted dose curve; in most records, active means well fitted inhibition curve with a large enough effect; inconclusive means small, poorly fitted or top-dose-only effect; inactive means flat fitted curve, though single readings scatter. Where a SMILES comes first, the peptide text is derived from it. Bridges are numbered along the chain shown (N, C = ends). [ ]: non-standard residue; d: D form. hArg = N=C(N)NCCCC[C@H](N)C(=O)O; Mpa = O=C(O)CCS
Potency means the concentration at half of the fitted maximal effect.

Chain of Voltage-gated inwardly rectifying potassium channel KCNH2 (Homo sapiens) (Q12809 whole entry, looked up): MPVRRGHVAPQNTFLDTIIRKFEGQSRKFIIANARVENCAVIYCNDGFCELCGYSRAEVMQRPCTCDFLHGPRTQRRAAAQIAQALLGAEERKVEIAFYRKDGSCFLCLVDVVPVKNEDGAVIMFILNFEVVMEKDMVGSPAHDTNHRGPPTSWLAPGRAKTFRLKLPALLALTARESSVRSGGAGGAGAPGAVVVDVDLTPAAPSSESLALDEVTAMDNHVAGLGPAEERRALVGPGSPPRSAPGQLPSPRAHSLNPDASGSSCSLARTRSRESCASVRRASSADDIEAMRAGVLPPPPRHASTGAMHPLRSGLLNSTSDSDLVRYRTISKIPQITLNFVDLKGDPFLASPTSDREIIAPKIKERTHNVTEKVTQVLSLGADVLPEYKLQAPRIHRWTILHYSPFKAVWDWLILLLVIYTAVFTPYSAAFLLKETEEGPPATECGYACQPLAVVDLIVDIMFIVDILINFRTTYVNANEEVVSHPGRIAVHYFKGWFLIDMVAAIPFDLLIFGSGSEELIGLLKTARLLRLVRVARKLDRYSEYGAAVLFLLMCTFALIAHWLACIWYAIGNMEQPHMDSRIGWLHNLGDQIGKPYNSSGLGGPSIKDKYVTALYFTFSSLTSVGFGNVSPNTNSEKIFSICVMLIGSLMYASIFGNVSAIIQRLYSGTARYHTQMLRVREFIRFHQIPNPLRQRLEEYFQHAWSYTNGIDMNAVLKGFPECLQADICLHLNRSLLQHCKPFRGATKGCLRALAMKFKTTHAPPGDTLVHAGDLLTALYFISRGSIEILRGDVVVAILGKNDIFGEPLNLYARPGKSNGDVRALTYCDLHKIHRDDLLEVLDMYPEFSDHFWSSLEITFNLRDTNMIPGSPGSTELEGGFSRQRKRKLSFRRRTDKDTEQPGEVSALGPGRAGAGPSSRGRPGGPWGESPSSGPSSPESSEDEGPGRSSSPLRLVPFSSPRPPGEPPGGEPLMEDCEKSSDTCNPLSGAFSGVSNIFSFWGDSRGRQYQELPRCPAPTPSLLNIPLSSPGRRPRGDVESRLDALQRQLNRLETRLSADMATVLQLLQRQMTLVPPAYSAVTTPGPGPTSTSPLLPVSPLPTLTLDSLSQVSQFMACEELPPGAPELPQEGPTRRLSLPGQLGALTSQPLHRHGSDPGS

This experiment concerns the target Voltage-gated inwardly rectifying potassium channel KCNH2 (Homo sapiens) (UniProt Q12809). Description: qHTS Assay for Small Molecule Inhibitors of the Human hERG Channel Activity (AID 588834).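 Further: lower thallium flux fluorescence means stronger hERG block; nearly all actives have a fitted effect of over 50% in size.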 Conditions: U2OS BacMam hERG, FluxOR thallium flux fluorescence; series mostly up to 46.1 µM. An excerpt:
NIH Chemical Genomics Center [NCGC]
National Institutes of Environmental Health Sciences [NIEHS]
National Toxicology Program [NTP]
We have developed a 1536-well cell-based assay for quantitative high throughput screening (qHTS) to determine in vitro hERG channel blockage as a measure of cardio toxicity with small molecules. This particular assay uses the U2OS cell line which is derived from human osteosarcoma.
NCGC Assay Protocol Summary:
HERG assay (FluxORTM thallium flux assay) was initially developed by Invitrogen/Molecular Probes, and then miniaturized into 1536-well plate in a homogeneous format by NCGC. This assay measures the activity of potassium channel using thallium dye (FluxOR) flux as surrogate measurement for potassium into the cells with a FDSS-7000 kinetic plate reader (Hamamatsu Corp., Hamamatsu City, Japan). The hERG ion channel is transduced into mammalian cells (U2OS) using a baculovirus (Bacmam) construct harboring the hERG K+ ion channel. So far we screened LOPAC1280 library (Sigma), the NTP collection of 1408 compounds, and the NCGC Pharmaceutical Collection (NPC), in which many well defined HERG blockers are present. The rank order potencies of many of these compounds are similar to that of other HERG assays (membrane potential, Rb+ flux, patch clamp, etc). This quick and homogeneous assay is also found to be sensitive, specific, and robust.
Using the FluxORTM thallium flux assay, the activity of potassium channel using thallium dye (FluxOR) flux as surrogate measurement for potassium into the cells was measured in the U2OS cell line transduced with hERG K+ ion channel using a baculovirus (Bacmam) using Opti-MEM medium (Invitrogen) containing 2% fetal calf serum (FCS, HyCone) following loading buffer addition, compound treatment for around 10 minutes and finally adding stimulation buffer. The assay was performed in black clear Kalypsys 1536-well plates. In the screen, Astemizole was used as positive controls. Library compounds were measured for their ability to cause hERG channel blockage in the cell line, as reflected by a decrease in fluorescence intensity, in a concentration-dependent manner. […] AC50 values were determined from concentration-response data modeled with the standard Hill equation.
qHTS protocol for hERG-U2OS cellular assay
[Step] [Parameter] [Value] [Description]
1. Day 1: Replace medium in 70-80% confluent T225 flask with 2.5 mL of hERG-BacMam virus plus 12.5 mL of phosphate buffered saline (PBS) (corresponding roughly to a multiplicity of infection ratio of 100 virus particles/cell)
2. Incubation: 4 hrs @ room Temperature in Dark
3. Reagent; Remove virus; wash once with 25 ml DPBS
4. Reagent; 35 ml culture medium
5. Incubation; 37 °C overnight
6. Day2: Reagent; 3 uL; 2000 U2OS cells/well
7. Time; 4 hr; 37 °C incubation
8. Loading buffer; 1 uL; 0.7X;
9. Incubation: 1hr @ RT in Dark.
12. Time; 10min; 37 °C incubation
13. Read fluorescence Intensity on FDSS for 10 Sec with 1 sec interval
14. Reagent; 1 uL; stimulation buffer
15. Read fluorescence Intensity on FDSS for 2 min with 1 sec interval
16. Detection; Fluorescence Intensity; FDSS
In general terms: qHTS replaces the single test concentration by a dilution series.
On to `NC(=O)[C@@H]1CSSCCC(=O)N[C@@H](CCCCN=C(N)N)C(=O)NCC(=O)N[C@@H](CC(=O)O)C(=O)N[C@@H](Cc2c[nH]c3ccccc23)C(=O)N2CCC[C@H]2C(=O)N1` ([Mpa][hArg]GDWPC-NH2; disulfide 1-7), for which the Potency result was “inactive”.
Regarding `C[C@H]1COc2c(C3(N)CC3)c(F)cc3c(=O)c(C(=O)O)cn1c23`, the Potency result is “inactive”.
Consider `O=C(O)c1ccccc1C(=O)Nc1ccc(S(=O)(=O)Nc2nccs2)cc1`, for which the Potency entry is “inactive”.
Turning to `Cc1cccc(C(=O)O)c1O`, the Potency entry was “inactive”.
On to `COc1ccccc1OCC(O)CO` (stereo not given), for which the Potency result is “inactive”.
Turning to `NCC1CCC(C(=O)Oc2ccc(CCC(=O)O)cc2)CC1` (stereo not given), the Potency entry was “inactive”.
The value for `NC(=O)NC1NC(=O)NC1=O` (stereo not given) was “inactive”.
As for `O=C(O)CCCCC1CCSS1` (stereo not given), the Potency entry was “inactive”.
The value for `O=c1[nH]c(=O)c2ccccc2o1` was “inactive”; that for `COC(=O)c1ccc(O)cc1` was “inactive”; that for `O=c1[nH]c2cc(C(F)(F)F)c(N3CCOCC3)cc2n(CP(=O)(O)O)c1=O` was “inactive”.
On to `CC(=O)N(CC(O)CO)c1c(I)c(C(=O)NCC(O)CO)c(I)c(C(=O)NCC(O)CO)c1I` (stereo not given), for which the Potency entry was “inactive”.
With `CCN1CC(CCN2CCOCC2)C(c2ccccc2)(c2ccccc2)C1=O` (stereo not given), the Potency result was “inactive”.
Regarding `CC1CCc2cc(F)cc3c(=O)c(C(=O)O)cn1c23` (stereo not given), the Potency result was “inactive”.
The result for `NS(=O)(=O)c1ccc(C(=O)O)cc1` reads “inactive”; that for `Cc1ncc(CO)c(CN)c1O`, “inactive”; that for `OCc1ccc(Cl)cc1Cl`, “inactive”.
Turning to `NCc1ccc(S(N)(=O)=O)cc1`, the Potency entry is “inactive”.
The result for `CC(CSC(=O)c1ccccc1)C(=O)N1C[C@@H](Sc2ccccc2)C[C@H]1C(=O)O` (stereo not given in full) reads “inactive”.
Turning to `Nc1c2c(nc3c1CCC3)CCCC2`, the Potency result is “inactive”.
Consider `CCCCCCCCCCCCCCCCC(C(=O)O)C(O)(CC(=O)O)C(=O)O` (stereo not given), for which the Potency result is “inactive”.
With `O=C(O)[C@@H]1[C@H]2C[C@H]3c4[nH]c5ccccc5c4CCN3C[C@@H]2CC[C@@H]1O`, the Potency result was “inactive”.
The result for `C/C(=C(\CCO)SS/C(CCO)=C(\C)N(C=O)Cc1cnc(C)nc1N)N(C=O)Cc1cnc(C)nc1N` reads “inactive”; that for `O=C(O)Cc1cn(-c2ccccc2)nc1-c1ccc(Cl)cc1`, “inactive”.
For `O=C(O)/C=C/c1ccc(Cn2ccnc2)cc1`, the Potency entry was “inactive”.
For the compound `CC(=O)N(CC(O)CN(C(C)=O)c1c(I)c(C(=O)NCC(O)CO)c(I)c(C(=O)NCC(O)CO)c1I)c1c(I)c(C(=O)NCC(O)CO)c(I)c(C(=O)NCC(O)CO)c1I` (stereo not given), the Potency entry was “inactive”.
`CCN(CC)CCOC(=O)C(c1ccccc1)c1ccccc1`: the Potency is 2 µM (active).
Consider `NC(=O)NS(=O)(=O)c1ccc(N)cc1`, for which the Potency result is “inactive”.
`CN(C/C=C/C#CC(C)(C)C)Cc1cccc2ccccc12`: the Potency is 12.6 µM (active).
Turning to `CCCCCCCCCCCCCCCCN`, the Potency entry is “inactive”.
As to `CC(=O)N[C@H]1[C@H]([C@H](O)[C@H](O)CO)OC(C(=O)O)=C[C@@H]1N=C(N)N`, the Potency entry was “inactive”.
As to `COc1ccc(-c2cc(=O)c3c(O)cc(O[C@@H]4O[C@H](CO[C@@H]5O[C@@H](C)[C@H](O)[C@@H](O)[C@H]5O)[C@@H](O)[C@H](O)[C@H]4O)cc3o2)cc1O`, the Potency entry is “inactive”.
`CCCNC(C)C(=O)Nc1c(C)csc1C(=O)OC` (stereo not given): the Potency entry is “inactive”.
In the case of `Cc1c(NC(C)C)c(=O)n(-c2ccccc2)n1C`, the Potency result is “inactive”.
As for `C[N+](C)(C)CC(O)CC(=O)[O-]` (stereo not given), the Potency result is “inactive”.
In the case of `O=S1(=O)OC(c2ccc(O)cc2)(c2ccc(O)cc2)c2ccccc21`, the Potency result is “inactive”.
Turning to `Cc1ccccc1N=Nc1ccc(N=Nc2c(O)ccc3ccccc23)c(C)c1`, the Potency result was “inactive”.
As for `Cc1[nH]c(C)c(Cl)c(=O)c1Cl`, the Potency entry was “inactive”.
On to `NS(=O)(=O)c1cc2c(cc1C(F)(F)F)NCNS2(=O)=O`, for which the Potency result is “inactive”.
Regarding `CCN(CC)S(=O)(=O)c1ccc(C(=O)O)cc1`, the Potency entry is “inactive”.

The record behind these values is PubChem BioAssay (NCATS).
